Laboratory results: PubChem BioAssay (NCATS)
Values joined by “and” are separate entries in the source; they are usually repeats but may differ in a detail not shown here. Equal values may be shown once. Results filed as inconclusive are left out. Entries that show only a call come without a potency. Some structures have more than one record in an assay (separate samples or runs), and their calls can disagree. Active and inactive are the calls of the source. Unless noted, calls come from the whole dose curve; as a rule, active = well fitted curve in the direction sought with a large enough effect; inconclusive = small, poorly fitted or top-dose-only effect, or another doubt; inactive = no such curve, though single readings can be large; an effect the other way counts as inactive or inconclusive.

Columns and labels:
[1] = NS1 protein of Zika virus - qHTS assay to identify small molecule inhibitors in human HEK 293 cells (AID 1347053); conditions: HEK293 ZIKV MR766 infection, NS1 TR-FRET, 24 h; series mostly up to 46.1 µM; note: nearly all actives have a fitted effect of over 55% in size; note: potency is the fitted concentration of half-maximal effect
How it was run: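 HEK 293 cells pretreated with compound for 1 h, then infected with ZIKV MR766 (MOI 0.5) for 24 h at 37 C. NS1 detected by TR-FRET with two anti-NS1 antibodies; normalized to uninfected (0%) and infected (100%) wells.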

[2] = qHTS for Inhibitors of the Functional Ribonucleoprotein Complex (vRNP) of Lassa (LASV) Arenavirus: LASV Primary Screen - GLuc reporter signal (AID 1347082; calls by dose curve; tested in HEK293 reporter line; note: nearly all actives have a fitted effect of over 60% in size); conditions: LASV minigenome vRNP, Gaussia luciferase reporter; series mostly up to 57.5 µM
[3] = qHTS for Inhibitors of the Functional Ribonucleoprotein Complex (vRNP) of Lassa (LASV) Arenavirus: Viability assay - alamar blue signal for LASV Primary Screen (AID 1347083; calls by dose curve; tested in HEK293 reporter line; note: nearly all actives have a fitted effect of over 80% in size; note: potency is the fitted concentration of half-maximal effect); conditions: cell viability, alamar blue fluorescence (LASV minigenome counter-screen); series mostly up to 57.5 µM
[4] = qHTS for Inhibitors of the Functional Ribonucleoprotein Complex (vRNP) of Lymphocytic Choriomeningitis Arenaviruses (LCMV): Viability assay - alamar blue signal for LCMV Primary Screen (AID 1347085; calls by dose curve; tested in HEK293 reporter line; note: nearly all actives have a fitted effect of over 80% in size; note: potency is the fitted concentration of half-maximal effect); conditions: alamar blue viability counter-screen, LCMV vRNP screen cells; series mostly up to 57.5 µM
[5] = target: Nucleoprotein (Lymphocytic choriomeningitis virus (strain Armstrong)) (UniProt P09992); assay: qHTS for Inhibitors of the Functional Ribonucleoprotein Complex (vRNP) of Lymphocytic Choriomeningitis Arenaviruses (LCMV): LCMV Primary Screen - GLuc reporter signal (AID 1347086; calls by dose curve; note: nearly all actives have a fitted effect of over 70% in size; note: potency is the fitted concentration of half-maximal effect); conditions: LCMV minigenome vRNP cell assay, Gaussia luciferase reporter; series mostly up to 57.5 µM
[6] = qHTS of pediatric cancer cell lines to identify multiple opportunities for drug repurposing: Primary screen for TC32 cells (AID 1347089); conditions: TC32 Ewing sarcoma viability, CellTiter-Glo luminescence, 48 h; series mostly up to 45.8 µM; note: nearly all actives have a fitted effect of over 60% in size
How it was run: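 Luminescent CellTiter-Glo read-out of metabolically active TC32 cells after 48 h compound exposure. Primary: MIPE 11-point, 0.78 nM–46 µM; NPC 8-point, 0.59 nM–46 µM. Confirmatory: 11-point dilutions.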

[7] = qHTS of pediatric cancer cell lines to identify multiple opportunities for drug repurposing: Primary screen for DAOY cells (AID 1347090); conditions: DAOY medulloblastoma viability, CellTiter-Glo luminescence, 48 h; series mostly up to 46 µM; note: nearly all actives have a fitted effect of over 55% in size
How it was run: (§1)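 Viability measured as metabolically active cells via CellTiter-Glo luminescence following 48 hours of compound exposure, 11-point dilutions in confirmatory testing. 500-1,000 cells/well plated 5 hours before dosing; controls were DMSO and 2.3 µM bortezomib.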

[8] = qHTS of pediatric cancer cell lines to identify multiple opportunities for drug repurposing: Primary screen for SJ-GBM2 cells (AID 1347091); conditions: SJ-GBM2 viability, CellTiter-Glo luminescence, 48 h; series mostly up to 46 µM; note: potency is the fitted concentration of half-maximal effect
How it was run: as §1

[9] = qHTS of pediatric cancer cell lines to identify multiple opportunities for drug repurposing: Primary screen for SK-N-MC cells (AID 1347093); conditions: SK-N-MC viability, CellTiter-Glo luminescence, 48 h; series mostly up to 46 µM; note: potency is the fitted concentration of half-maximal effect
How it was run: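 Metabolically active cells were quantified by ATP-dependent luminescence (CellTiter-Glo, 15 min at room temperature) following 48 h treatment. Cells had been plated at 500-1,000 per well and settled for 5 h beforehand.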

[10] = qHTS of pediatric cancer cell lines to identify multiple opportunities for drug repurposing: Primary screen for NB-EBc1 cells (AID 1347095); conditions: NB-EBc1 neuroblastoma viability, CellTiter-Glo luminescence, 48 h; series mostly up to 46 µM; note: potency is the fitted concentration of half-maximal effect
How it was run: (§2)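 Cells plated at 500-1,000/well in growth medium, compounds added after 5 h. MIPE tested at 11 points (from 0.78 nM), NPC at 8 points (from 0.59 nM). CellTiter-Glo luminescence after 48 h; concentration-response curves from primary screen.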

[11] = qHTS of pediatric cancer cell lines to identify multiple opportunities for drug repurposing: Primary screen for Saos-2 cells (AID 1347097); conditions: Saos-2 viability, CellTiter-Glo ATP luminescence, 48 h; series mostly up to 46 µM; note: nearly all actives have a fitted effect of over 40% in size; note: potency is the fitted concentration of half-maximal effect
How it was run: as §2

[12] = qHTS of pediatric cancer cell lines to identify multiple opportunities for drug repurposing: Primary screen for SK-N-SH cells (AID 1347098); conditions: SK-N-SH viability, CellTiter-Glo luminescence, 48 h; series mostly up to 57 µM; note: nearly all actives have a fitted effect of over 65% in size; note: potency is the fitted concentration of half-maximal effect
How it was run: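 Cells (500-1,000/well) rested 5 h, then received compounds for 48 h; metabolically active cells were measured by CellTiter-Glo luminescence. Final concentrations spanned up to 46 µM (MIPE, 11-point) or 0.59 nM-46 µM (NPC, 8-point) in primary screens, 11-point in follow-ups.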

[13] = qHTS of pediatric cancer cell lines to identify multiple opportunities for drug repurposing: Primary screen for BT-37 cells (AID 1347094); conditions: BT-37 viability, CellTiter-Glo luminescence, 48 h; series mostly up to 57.3 µM; note: potency is the fitted concentration of half-maximal effect
How it was run: as §2

[14] = qHTS of pediatric cancer cell lines to identify multiple opportunities for drug repurposing: Primary screen for U-2 OS cells (AID 1347096); conditions: U-2 OS viability, CellTiter-Glo luminescence, 48 h; series mostly up to 46 µM; note: nearly all actives have a fitted effect of over 50% in size
How it was run: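 Viability after 48 h compound treatment at 37C, 500-1,000 cells/well, read as ATP luminescence with CellTiter-Glo. Primary screens used 11-point (MIPE, 0.78 nM-46 µM) or 8-point (NPC, 0.59 nM-46 µM) final concentrations; follow-up screens used 11-point dilutions.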

[15] = qHTS of pediatric cancer cell lines to identify multiple opportunities for drug repurposing: Primary screen for A673 cells (AID 1347092); conditions: A673 Ewing sarcoma viability, CellTiter-Glo ATP luminescence, 48 h; series mostly up to 46 µM; note: nearly all actives have a fitted effect of over 45% in size; note: potency is the fitted concentration of half-maximal effect
How it was run: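 A673 cells (500-1,000 cells/well in growth media) were pre-incubated 5 h at 37 degrees C, then exposed to compounds for 48 h. Viability was read as CellTiter-Glo luminescence; concentration-response curves came directly from the primary screen.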

Chain of Nucleoprotein (Lymphocytic choriomeningitis virus (strain Armstrong)) (P09992 whole entry, looked up): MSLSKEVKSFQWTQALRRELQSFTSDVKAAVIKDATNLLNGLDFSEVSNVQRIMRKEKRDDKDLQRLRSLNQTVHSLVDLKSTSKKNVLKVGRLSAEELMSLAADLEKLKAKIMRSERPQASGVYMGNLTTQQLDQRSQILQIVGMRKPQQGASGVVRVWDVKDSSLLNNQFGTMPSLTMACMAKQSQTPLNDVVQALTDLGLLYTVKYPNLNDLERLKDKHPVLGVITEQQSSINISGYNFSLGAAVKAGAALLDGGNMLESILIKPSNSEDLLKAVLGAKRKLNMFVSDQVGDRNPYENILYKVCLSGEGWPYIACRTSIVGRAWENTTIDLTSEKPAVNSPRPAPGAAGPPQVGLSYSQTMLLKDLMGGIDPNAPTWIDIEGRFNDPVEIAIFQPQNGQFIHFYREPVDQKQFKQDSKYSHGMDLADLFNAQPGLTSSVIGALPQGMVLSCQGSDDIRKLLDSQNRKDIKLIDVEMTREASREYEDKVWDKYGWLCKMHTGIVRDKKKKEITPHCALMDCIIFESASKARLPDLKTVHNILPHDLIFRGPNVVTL

With `CC(C)(C)CC(C)(C)c1ccc(O)cc1` the Potency [1] was “inactive”, the Potency [2] was “inactive” and the Potency [3] was “inactive”. For the same compound, the Potency [4] was “inactive”, the Potency [5] was “inactive” and the Potency [6] was “inactive”. The Potency [7] was “inactive”, the Potency [8] was 21.7 µM (active) and the Potency [9] was 27.3 µM (active). For the same compound, the Potency [10] was 30.6 µM (active), the Potency [11] was 30.6 µM (active) and 21.1 µM (active) and the Potency [12] was 25 µM (active).
With `COc1ccc2c(c1OC)CN1CCc3cc4c(cc3C1C2)OCO4` (stereo not drawn) the Potency [1] was “inactive”, the Potency [2] was “inactive” and the Potency [3] was “inactive”. The Potency [4] was “inactive”, the Potency [5] was “inactive” and the Potency [6] was “inactive”. For the same compound, the Potency [7] was “inactive”, the Potency [8] was “inactive” and the Potency [13] was 17.2 µM (active). The Potency [10] was “inactive”, the Potency [14] was “inactive” and the Potency [11] was “inactive”. The Potency [12] was “inactive”.
For `Oc1ccc(Cl)cc1Cc1ccccc1`, the Potency [1] was “inactive”, the Potency [2] was “inactive” and the Potency [3] was “inactive”. For the same compound, the Potency [4] was “inactive”, the Potency [5] was “inactive” and the Potency [6] was “inactive”. The Potency [7] was “inactive”, the Potency [8] was 12.3 µM (active) and the Potency [15] was 49.1 µM (active). The Potency [14] was “inactive”, the Potency [11] was 24.6 µM (active) and 23.7 µM (active) and the Potency [12] was 35.8 µM (active) and 17.2 µM (active).
In the case of `O=C1CC[C@@]2(O)[C@H]3Cc4ccc(O)c5c4[C@@]2(CCN3CC2CC2)[C@H]1O5`, the Potency [1] is reported as “inactive”, the Potency [2] is reported as “inactive” and the Potency [3] is reported as “inactive”. For the same compound, the Potency [4] was “inactive”, the Potency [5] was “inactive” and the Potency [6] was “inactive”. For the same compound, the Potency [7] was “inactive”, the Potency [8] was “inactive” and the Potency [15] was “inactive”. The Potency [13] was “inactive”, the Potency [10] was “inactive” and the Potency [14] was “inactive”. For the same compound, the Potency [11] was “inactive” and the Potency [12] was “inactive”.
For `C=CC(=O)Nc1cc2c(Nc3ccc(F)c(Cl)c3)ncnc2cc1OCCCN1CCOCC1`, the Potency [2] was “inactive”.
With `CN(C)c1nc(N(C)C)nc(N(C)C)n1` the Potency [2] was “inactive”.
In the case of `COc1cc([C@@H]2c3cc4c(cc3[C@H](O)[C@H]3COC(=O)[C@H]23)OCO4)cc(OC)c1OC`, the Potency [2] is reported as “inactive”.
In the case of `Cn1cc(C2=C(c3cn(C4CCN(Cc5ccccn5)CC4)c4ccccc34)C(=O)NC2=O)c2ccccc21`, the Potency [1] is reported as “inactive”, the Potency [2] is reported as “inactive” and the Potency [6] is reported as “inactive”. For the same compound, the Potency [7] was “inactive”, the Potency [15] was 3.72 µM (active) and the Potency [13] was “inactive”. For the same compound, the Potency [14] was “inactive” and the Potency [12] was “inactive”.
In the case of `Oc1cccc2cccnc12`, the Potency [1] is reported as 14.1 µM (active) and inactive, the Potency [2] is reported as “inactive” and the Potency [3] is reported as “inactive”. For the same compound, the Potency [4] was “inactive”, the Potency [5] was “inactive” and the Potency [6] was “inactive”. The Potency [8] was “inactive” and the Potency [13] was “inactive”.
For `CCN(CC)CCN1C(=O)CN=C(c2ccccc2F)c2cc(Cl)ccc21`, the Potency [1] was “inactive”, the Potency [4] was “inactive” and the Potency [5] was “inactive”. The Potency [6] was “inactive”, the Potency [7] was “inactive” and the Potency [8] was “inactive”. The Potency [15] was “inactive”, the Potency [9] was “inactive” and the Potency [13] was “inactive”. The Potency [10] was “inactive”, the Potency [14] was “inactive” and the Potency [11] was “inactive”. The Potency [12] was “inactive”.
For `C[C@@H]1[C@@H](C(=O)C[C@H]2O[C@@H]3O[C@]4(C)CC[C@@H]5[C@H](C)CC[C@@H]([C@H]2C)[C@@]35OO4)O[C@@H]2O[C@]3(C)CC[C@H]4[C@H](C)CC[C@@H]1[C@@]24OO3`, the Potency [1] was “inactive”, the Potency [3] was “inactive” and the Potency [4] was 21.7 µM (active). For the same compound, the Potency [9] was 0.372 µM (active), the Potency [13] was 1.09 µM (active) and the Potency [10] was 0.469 µM (active). The Potency [14] was “inactive”.
In the case of `CCC(C)(C)C(=O)O[C@H]1C[C@@H](C)C=C2C=C[C@H](C)[C@H](CC[C@@H]3C[C@@H](O)CC(=O)O3)[C@H]21`, the Potency [2] is reported as “inactive”.
In the case of `CCCSc1ccc2nc(NC(=O)OC)[nH]c2c1`, the Potency [2] is reported as “inactive”.
In the case of `COC(=O)C1=C(C)NC(C)=C(C(=O)OCCN(C)Cc2ccccc2)C1c1cccc([N+](=O)[O-])c1` (stereo not drawn), the Potency [2] is reported as “inactive”.
With `COC(=O)C1=C(C)NC(C)=C(C(=O)OC(C)C)C1c1cccc2nonc12` (stereo not drawn) the Potency [2] was “inactive”.
For `CCN(CC)C(=O)N[C@@H]1C=C2c3cccc4[nH]cc(c34)C[C@@H]2N(C)C1`, the Potency [1] was “inactive”, the Potency [2] was “inactive” and the Potency [3] was “inactive”. For the same compound, the Potency [5] was “inactive”, the Potency [6] was “inactive” and the Potency [7] was “inactive”. For the same compound, the Potency [8] was “inactive”, the Potency [15] was “inactive” and the Potency [9] was “inactive”. For the same compound, the Potency [13] was “inactive”, the Potency [10] was “inactive” and the Potency [14] was “inactive”. For the same compound, the Potency [11] was “inactive” and the Potency [12] was “inactive”.
In the case of `CSc1ccc2c(c1)N(CCC1CCCCN1C)c1ccccc1S2` (stereo not drawn), the Potency [2] is reported as “inactive”.
With `CC1=C2C[C@@H]3[C@@H](CC=C4C[C@@H](O)CC[C@@]43C)[C@@H]2CC[C@]12O[C@H]1C[C@H](C)CN[C@H]1[C@H]2C` the Potency [1] was “inactive”, the Potency [2] was “inactive” and the Potency [3] was “inactive”. For the same compound, the Potency [4] was “inactive”, the Potency [5] was “inactive” and the Potency [6] was “inactive”. The Potency [9] was “inactive”, the Potency [13] was “inactive” and the Potency [14] was “inactive”. The Potency [11] was “inactive” and the Potency [12] was 6.07 µM (active).
For `OCCN1C[C@H](O)[C@@H](O)[C@H](O)[C@H]1CO`, the Potency [2] was “inactive” and the Potency [3] was “inactive”.
With `COc1c(C)c2c(c(O)c1C/C=C(\C)CCC(=O)OCCN1CCOCC1)C(=O)OC2` the Potency [2] was “inactive”.
With `CCCCNc1ccc(C(=O)OCCOCCOCCOCCOCCOCCOCCOCCOCCOC)cc1` the Potency [2] was “inactive”, the Potency [3] was “inactive” and the Potency [4] was “inactive”. For the same compound, the Potency [5] was “inactive”.
In the case of `CC1(C)S[C@@H]2[C@H](NC(=O)[C@H](N)c3ccccc3)C(=O)N2[C@H]1C(=O)O`, the Potency [2] is reported as “inactive”, the Potency [3] is reported as “inactive” and the Potency [4] is reported as “inactive”. For the same compound, the Potency [5] was “inactive”.
In the case of `COC(=O)Nc1nc2ccc(C(=O)c3ccccc3)cc2[nH]1`, the Potency [2] is reported as “inactive”, the Potency [3] is reported as 3.43 µM (active) and the Potency [4] is reported as 6.85 µM (active). The Potency [5] was 5.44 µM (active).
With `OCCN1CCN(CCCN2c3ccccc3Sc3ccc(Cl)cc32)CC1` the Potency [2] was “inactive”, the Potency [3] was “inactive” and the Potency [4] was “inactive”. The Potency [5] was “inactive”.
In the case of `Clc1ccc(C(c2ccccc2Cl)C(Cl)Cl)cc1` (stereo not drawn), the Potency [2] is reported as “inactive”, the Potency [3] is reported as “inactive” and the Potency [4] is reported as “inactive”. The Potency [5] was “inactive”.
